In PubChem BioAssay:
Active and inactive are the calls of the source. Unless noted, no rule for the calls is given here.

What was measured:
[1] = compounds binding Alexa647 anti-His antibody – biochemical, small-molecule microarray, 635 nm fluorescence, artefact control for SMM control protein annotation, primary screen (AID 1128); settings: higher = more signal;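 also: score merges feature fluorescence with signal-to-noise for each printed compound spot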
[2] = tested on: Human papillomavirus type 1a E7 protein (residues 1-88); experiment: HPV1a E7 small-molecule binders, primary screen, biochemical, small-molecule microarray, residues 1-88, 635 nm (AID 1129); settings: small-molecule microarray binding, fluorescence 635 nm; higher = more signal
[3] = molecular target: Focal adhesion kinase 1 (Homo sapiens) (UniProt Q05397); experiment: PTK2 protein binding on printed compound slides – biochemical, small-molecule microarray, 635/667 nm fluorescence, BSA, DTT, primary screen (AID 1130); settings: 635 nm fluorescence, higher = more signal;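 also: composite of spot emission at 667 nm and signal to noise over triplicate slides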
Chain of Focal adhesion kinase 1 (Homo sapiens) (Q05397 whole entry, looked up): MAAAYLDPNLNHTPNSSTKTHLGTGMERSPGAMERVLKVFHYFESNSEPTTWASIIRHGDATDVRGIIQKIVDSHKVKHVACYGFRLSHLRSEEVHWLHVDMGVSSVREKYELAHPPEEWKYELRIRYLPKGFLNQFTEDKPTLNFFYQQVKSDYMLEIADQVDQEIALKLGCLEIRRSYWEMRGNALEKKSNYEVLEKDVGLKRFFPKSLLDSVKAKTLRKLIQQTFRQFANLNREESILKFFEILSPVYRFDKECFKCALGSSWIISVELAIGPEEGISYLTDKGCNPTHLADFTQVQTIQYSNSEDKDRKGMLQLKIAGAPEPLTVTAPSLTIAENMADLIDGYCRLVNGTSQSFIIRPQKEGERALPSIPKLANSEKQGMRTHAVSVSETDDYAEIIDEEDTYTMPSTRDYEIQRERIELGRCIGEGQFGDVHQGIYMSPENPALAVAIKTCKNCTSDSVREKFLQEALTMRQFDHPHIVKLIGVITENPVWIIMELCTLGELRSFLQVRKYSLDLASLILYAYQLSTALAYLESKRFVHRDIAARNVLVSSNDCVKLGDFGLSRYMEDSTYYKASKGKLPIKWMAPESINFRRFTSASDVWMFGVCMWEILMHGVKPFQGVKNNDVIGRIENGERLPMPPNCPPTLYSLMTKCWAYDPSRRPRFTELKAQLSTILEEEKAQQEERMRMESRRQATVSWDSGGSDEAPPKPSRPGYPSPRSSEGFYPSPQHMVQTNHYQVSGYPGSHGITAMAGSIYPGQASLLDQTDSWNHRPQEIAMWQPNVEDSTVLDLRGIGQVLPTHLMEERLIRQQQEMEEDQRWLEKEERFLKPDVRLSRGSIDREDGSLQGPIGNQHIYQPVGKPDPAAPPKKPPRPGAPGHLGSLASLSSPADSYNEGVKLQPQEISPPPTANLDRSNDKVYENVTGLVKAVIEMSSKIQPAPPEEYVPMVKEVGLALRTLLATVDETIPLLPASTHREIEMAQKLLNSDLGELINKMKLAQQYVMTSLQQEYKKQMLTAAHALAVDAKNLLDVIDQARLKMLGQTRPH

[4] = tested on: Fibrinogen (Alexa647-labelled); experiment: Alexa647-fibrinogen binding to printed small molecules – biochemical, small-molecule microarray, 635/667 nm fluorescence, artefact control for SMM control-protein annotation, profiling panel (AID 1131); settings: fibrinogen-A647 binding fluorescence, higher = more signal;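 also: z-score merges 667 nm fluorescence with per-spot signal-to-noise over triplicate slides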
[5] = molecular target: Follistatin (Homo sapiens) (UniProt P19883); experiment: FST protein binding to printed compounds – biochemical, small-molecule microarray, 635/667 nm fluorescence, primary screen (AID 1132); settings: 635 nm fluorescence, higher = more signal
Chain of Follistatin (Homo sapiens) (P19883 whole entry, looked up): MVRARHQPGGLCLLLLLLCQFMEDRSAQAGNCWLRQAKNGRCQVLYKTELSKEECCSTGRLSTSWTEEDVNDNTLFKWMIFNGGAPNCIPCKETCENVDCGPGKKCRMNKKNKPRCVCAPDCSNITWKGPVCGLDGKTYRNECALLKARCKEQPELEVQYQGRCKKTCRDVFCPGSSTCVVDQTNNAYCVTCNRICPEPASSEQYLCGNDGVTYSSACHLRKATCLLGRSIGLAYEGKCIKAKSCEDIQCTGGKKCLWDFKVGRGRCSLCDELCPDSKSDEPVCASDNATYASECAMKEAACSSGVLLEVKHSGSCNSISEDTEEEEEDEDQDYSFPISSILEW

[6] = molecular target: Fibroblast growth factor 2 (Homo sapiens) (UniProt P09038); experiment: basic fibroblast growth factor binding to printed compounds – biochemical, small-molecule microarray, 635/667 nm fluorescence, primary screen (AID 1133); settings: FGF2, fluorescence 635/667, higher = more signal
Chain of Fibroblast growth factor 2 (Homo sapiens) (P09038 whole entry, looked up): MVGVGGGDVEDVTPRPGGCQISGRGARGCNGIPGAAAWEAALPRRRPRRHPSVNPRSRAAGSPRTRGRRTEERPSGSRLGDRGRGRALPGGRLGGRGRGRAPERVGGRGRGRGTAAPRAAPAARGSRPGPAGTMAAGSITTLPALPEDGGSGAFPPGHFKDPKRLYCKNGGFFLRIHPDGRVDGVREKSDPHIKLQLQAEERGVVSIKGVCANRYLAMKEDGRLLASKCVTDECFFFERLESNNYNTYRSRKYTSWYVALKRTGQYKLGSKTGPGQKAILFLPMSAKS

[7] = JC-1 mitochondrial potential readout, lung cancer cells – cell-based, A549, JC-1 fluorescence, basal, 24 h, 100 nL, profiling panel (AID 1138); settings: higher = more signal;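 also: A549 lung adenocarcinoma cells under basal conditions with no added stimulus; test concentration not given here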
[8] = tested on: Lefty1; experiment: Lefty1 protein binding to printed compounds – biochemical, small-molecule microarray, 635/667 nm fluorescence, primary screen (AID 1139); settings: fluorescence 635/667, higher = more signal
[9] = tested on: wheat germ agglutinin (Triticum aestivum), Alexa647-labelled; experiment: Alexa647-WGA lectin binding to printed small molecules – biochemical, small-molecule microarray, 635/667 nm fluorescence, artefact control for SMM control-protein annotation, profiling panel (AID 1140); settings: WGA-A647 binding, 635 nm fluorescence, higher = more signal;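 also: score merges 667 nm feature emission with signal to noise over triplicate slides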
[10] = molecular target: Luciferin 4-monooxygenase (Photinus pyralis) (UniProt P08659); experiment: inhibition of purified Photinus pyralis luciferase – biochemical, luminescence, purified enzyme, 2006 set, primary screen (AID 1141); settings: purified firefly luciferase, SteadyGlo luminescence, 30 min; higher = more signal, called active from +8 up or from −8 down;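 also: cell-free assay with purified firefly luciferase at 100 ng per well in PBS; test concentration not given here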
Chain of Luciferin 4-monooxygenase (Photinus pyralis) (P08659 whole entry, looked up): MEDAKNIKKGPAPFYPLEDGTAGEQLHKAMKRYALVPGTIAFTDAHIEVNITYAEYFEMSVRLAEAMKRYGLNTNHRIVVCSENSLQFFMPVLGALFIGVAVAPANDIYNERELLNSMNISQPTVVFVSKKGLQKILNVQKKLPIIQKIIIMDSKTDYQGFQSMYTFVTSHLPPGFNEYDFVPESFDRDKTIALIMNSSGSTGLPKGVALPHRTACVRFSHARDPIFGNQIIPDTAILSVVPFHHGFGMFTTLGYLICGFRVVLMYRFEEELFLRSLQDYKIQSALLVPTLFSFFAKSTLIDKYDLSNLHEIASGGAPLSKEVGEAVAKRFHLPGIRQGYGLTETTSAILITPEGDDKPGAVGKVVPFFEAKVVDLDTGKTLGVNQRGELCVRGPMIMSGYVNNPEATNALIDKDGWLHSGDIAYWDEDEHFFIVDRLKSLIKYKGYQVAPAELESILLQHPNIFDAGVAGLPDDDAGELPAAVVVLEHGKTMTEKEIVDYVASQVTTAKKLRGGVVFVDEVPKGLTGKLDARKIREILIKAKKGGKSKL

[11] = tested on: Wnt5a (protein binding on small-molecule microarray); experiment: small molecules binding Wnt5a protein – biophysical, small-molecule microarray, 635/667 nm fluorescence, primary screen (AID 1142); settings: 635 nm fluorescence, higher = more signal;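 also: fluorescence read at 667 nm with signal to noise per printed feature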
[12] = ATP-based viability of Huh7 replicon cells – cell-based, CellTiter-Glo luminescence, basal, 48 h, cytotoxicity control for HCV replication inhibitor project, primary screen (AID 1143); settings: higher = more signal, called active from +8 up or from −8 down;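 also: Huh7 hepatoma cells carrying a hepatitis C replication reporter with no stimulus; test concentration not given here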
[13] = Pseudomonas biofilm growth suppression – PAO1 strain, BacTiter-Glo luminescence, LB-PBS, primary screen (AID 1144); settings: P. aeruginosa PAO1 biofilm, 12 h, higher = more signal
[14] = basal CRE-LacZ reporter activity in PC12 – cell-based, unstimulated, primary screen (AID 1145); settings: no forskolin, luminescence, 4.5 h, higher = more signal, called active from +8 up or from −8 down
[15] = forskolin-driven CRE-LacZ activity in PC12 – cell-based, CRE-LacZ reporter, forskolin-stimulated, primary screen (AID 1146); settings: luminescence, 4.5 h, higher = more signal, called active from +8 up or from −8 down;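 also: PC12 cells with 6xCRE LacZ reporter stimulated by forskolin 10 µM; beta-galactosidase reporter signal reflecting CREB driven transcription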
[16] = molecular target: Streptavidin (Streptomyces avidinii) (UniProt P22629); experiment: compounds binding control protein streptavidin – biophysical, small-molecule microarray, 635/667 nm fluorescence, artefact control for SMM compound annotation, primary screen (AID 1147); settings: higher = more signal;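 also: signal reflects streptavidin binding to arrayed compounds as a control protein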
Chain of Streptavidin (Streptomyces avidinii) (P22629 whole entry, looked up): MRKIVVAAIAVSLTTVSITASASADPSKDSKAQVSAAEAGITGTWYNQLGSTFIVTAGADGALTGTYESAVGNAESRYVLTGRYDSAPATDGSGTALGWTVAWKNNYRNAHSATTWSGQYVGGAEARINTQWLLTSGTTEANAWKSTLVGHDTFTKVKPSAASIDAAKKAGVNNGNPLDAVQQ

[17] = probe aInhba binding on compound microarray – biochemical, small-molecule microarray, 635/667 nm fluorescence, primary screen (AID 1148); settings: higher = more signal;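 also: score merges 667nm spot fluorescence with signal-to-noise for antibody binding to printed compounds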
[18] = molecular target: Torsin-1A (Homo sapiens) (UniProt O14656); experiment: TOR1A wild-type binding on microarray – cell lysate, small-molecule microarray, lysate, 635/667 nm, primary screen (AID 1149); settings: COS7 hTOR1A-WT lysate, 635 nm fluorescence, higher = more signal
Chain of Torsin-1A (Homo sapiens) (O14656 whole entry, looked up): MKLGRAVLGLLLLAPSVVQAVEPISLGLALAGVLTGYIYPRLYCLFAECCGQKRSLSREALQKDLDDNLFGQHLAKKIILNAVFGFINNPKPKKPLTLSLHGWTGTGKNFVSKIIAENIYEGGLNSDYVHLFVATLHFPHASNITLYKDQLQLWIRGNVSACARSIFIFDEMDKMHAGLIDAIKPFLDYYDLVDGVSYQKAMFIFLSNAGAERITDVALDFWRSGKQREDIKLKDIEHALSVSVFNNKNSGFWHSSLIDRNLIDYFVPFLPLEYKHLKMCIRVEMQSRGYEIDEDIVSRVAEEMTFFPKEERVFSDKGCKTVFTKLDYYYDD

[19] = molecular target: Torsin-1A (Homo sapiens) (UniProt O14656); experiment: torsin A mutant lysate binding on microarrays – cell lysate, small-molecule microarray, COS7 lysate, 635/667 nm fluorescence, primary screen (AID 1150); settings: COS7 hTOR1A mutant lysate, 635 nm fluorescence, higher = more signal;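 also: score pools 667 nm emission and signal to noise measuring lysate protein binding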
[20] = tested on: Sonic hedgehog protein (Shh); experiment: Sonic hedgehog microarray binding compounds – biochemical, small-molecule microarray, 635/667 nm fluorescence, primary screen (AID 1151); settings: 635 nm fluorescence, higher = more signal;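 also: Shh protein binding to compounds spotted on small-molecule microarray slides; score combines spot fluorescence intensity with signal-to-noise across triplicate slides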

| SMILES | composite z-score [1] | composite z-score [2] | composite z-score [3] | composite z-score [4] | composite z-score [5] | composite z-score [6] | z-score [7] | composite z-score [8] | composite z-score [9] | z-score [10] | composite z-score [11] | z-score [12] | z-score [13] | z-score [14] | z-score [15] | composite z-score [16] | composite z-score [17] | composite z-score [18] | composite z-score [19] | composite z-score [20] |
| --- | --- | --- | --- | --- | --- | --- | --- | --- | --- | --- | --- | --- | --- | --- | --- | --- | --- | --- | --- | --- |
| CCCCC(O)C1C=CC2C(=O)N(c3ccccc3)C(=O)C2N1Nc1ccccc1F (stereo not given) | 1.35 | 1.11 | 0.527 | 0.924 | 0.347 | -0.563 | 0.354 | -0.0785 | 1.2 | 0.247 (inactive) | 0.182 | 0.615 (inactive) | -0.571 (inactive) | -0.143 (inactive) | 0.569 (inactive) | 2.09 | 0.297 | 0.31 | 0.129 | -0.0688 |
| O=C(c1ccccc1)N1Cc2ccccc2[C@@H]2OC(c3ccc(OCCCO)cc3)=N[C@]2(Cc2ccccc2)C1=O | 2.33 | 1.19 | 0.319 | 0.924 | 1.32 | 1.02 | -0.411 | 0.838 | 0.765 | -0.976 (inactive) | 0.624 | -3.55 (inactive) | -0.554 (inactive) | 1.35 (inactive) | 0.715 (inactive) | 0.215 | 0.188 | 0.236 | 0.423 | 1.33 |
| O=C1O[C@H](c2ccccc2)[C@H](c2ccccc2)N2[C@H]1[C@@H](C(=O)NC[C@H](O)c1ccccc1)[C@]1(C(=O)Nc3ccccc31)[C@H]2c1ccc(OCCO)cc1 | 1.77 | 1.2 | 1.06 | 0.743 | 0.992 | 0.655 | -0.253 | 0.0702 | 0.864 | -0.609 (inactive) | 0.187 | -2.93 (inactive) | -1.13 (inactive) | -0.0784 (inactive) | -0.499 (inactive) | 0.261 | -0.0044 | 1.55 | 0.492 | 0.297 |
| O=C1O[C@H](c2ccccc2)[C@H](c2ccccc2)N2[C@H]1[C@@H](C(=O)Nc1nc3ccccc3s1)[C@]1(C(=O)Nc3ccc(C#CCCO)cc31)[C@H]2c1ccc(OCCO)cc1 | 1.18 | 1.18 | 0.232 | 0.9 | 1.43 | 1.15 | -2.36 | 1.16 | 1.04 | -2.97 (inactive) | 0.767 | -0.218 (inactive) | -0.0404 (inactive) | -0.471 (inactive) | 0.806 (inactive) | 1.1 | 0.532 | 1.15 | 0.637 | 1.05 |
| CC(C)C(=C=CC[C@@H](O)c1ccccc1OCCO)CCO | 2.31 | 0.43 | 0.306 | 0.442 | 0.71 | 0.853 | 0.991 | 0.352 | 0.201 | -1.91 (inactive) | -0.0322 | -3.75 (inactive) | 0.0933 (inactive) | 5.12 (inactive) | -0.366 (inactive) | 0.666 | -0.016 | -0.502 | -0.455 | 0.575 |
| C=CCNC(=O)[C@H]1[C@@H]2C(=O)O[C@@H](c3ccccc3)[C@@H](c3ccccc3)N2[C@@H](c2ccc(OCCO)cc2)[C@]12C(=O)Nc1ccc(C#CC3=CCCCC3)cc12 | 0.354 | 1.09 | -0.544 | 0.957 | 1.26 | 0.553 | -0.801 | 0.937 | 0.494 | 0.098 (inactive) | 0.722 | -4.45 (inactive) | 0.334 (inactive) | 0.775 (inactive) | -0.267 (inactive) | 0.376 | -0.0136 | 0.127 | 0.578 | 1.54 |
| CC(CO)N1C(=O)[C@@H]2C3C(=O)OCCC/C=C\[C@H]3OC23C=CCN(c2ccc4ccccc4c2)C(=O)[C@@H]13 (stereo not given in full) | 0.339 | -0.351 | -0.363 | 0.167 | -0.382 | -0.865 | 0.45 | -0.632 | 0.0312 | -0.846 (inactive) | -0.632 | 0.645 (inactive) | -1.02 (inactive) | -0.0737 (inactive) | 0.156 (inactive) | -0.342 | -0.0719 | -1.72 | -1.03 | -0.256 |
| C=CCOC(=O)[C@H]1[C@@H]2C(=O)O[C@@H](c3ccccc3)[C@@H](c3ccccc3)N2[C@@H](c2ccc(OCCOC(=O)[C@@H]3C[C@@H]4C(=O)N[C@@H](CCCC[N+](C)(C)C)C(=O)N4[C@@H]3c3ccc(O)cc3)cc2)[C@]12C(=O)Nc1ccccc12 | 1.46 | 1.2 | 0.877 | 0.583 | 1.26 | 1.51 | -0.849 | 1.18 | 0.494 | -2.95 (inactive) | 0.444 | -2.47 (inactive) | -1.19 (inactive) | -1.07 (inactive) | -1.48 (inactive) | -0.0862 | -0.0494 | 1.67 | 1.23 | 2.06 |
